Where a name gives a salt, the structure may show the parent alone.
Key:
Experiment in all cases: phenotypically active (imaging signature differs from DMSO and reproducible) at any of 0.3-9 uM (binary (1 = active, 0 = inactive)); higher = active
Conditions in all cases: treatment time: 24 h
A549-ACTB-RAB5A = system: A549-ACTB-RAB5A
Outline: (§1)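 Four wells per concentration (0.3, 1, 3 or 9 µM) were treated for 24 h in each of fifteen gene-edited reporter lines from A549, HepG2 and WPMY1 cells, then imaged live. After normalising live-cell features to solvent control wells, deviation was defined as ≥3 of 4 wells lying past the 95th percentile of control Euclidean distances. Reproducibility was defined as a median replicate Pearson correlation above the 95th percentile of non-replicates. Both had to hold for phenotypic activity.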

A549-CANX-COX4 = system: A549-CANX-COX4
Outline: as §1

A549-GM130-SQSTM1 = system: A549-GM130-SQSTM1
Outline: as §1

A549-TP53BP1-CLTA = system: A549-TP53BP1-CLTA
Outline: as §1

A549-TUBA1B-RELA = system: A549-TUBA1B-RELA
Outline: as §1

HepG2-ACTB-RAB5A = system: HepG2-ACTB-RAB5A
Outline: as §1

HepG2-CANX-COX4 = system: HepG2-CANX-COX4
Outline: as §1

HepG2-GM130-SQSTM1 = system: HepG2-GM130-SQSTM1
Outline: as §1

HepG2-TP53BP1-CLTA = system: HepG2-TP53BP1-CLTA
Outline: as §1

HepG2-TUBA1B-RELA = system: HepG2-TUBA1B-RELA
Outline: as §1

WPMY1-ACTB-RAB5A = system: WPMY1-ACTB-RAB5A
Outline: as §1

WPMY1-CANX-COX4 = system: WPMY1-CANX-COX4
Outline: as §1

WPMY1-GM130-SQSTM1 = system: WPMY1-GM130-SQSTM1
Outline: as §1

WPMY1-TP53BP1-CLTA = system: WPMY1-TP53BP1-CLTA
Outline: as §1

WPMY1-TUBA1B-RELA = system: WPMY1-TUBA1B-RELA
Outline: as §1

Measured: phenotypically active

N[C@@H](C(=O)O)c1ccc(C(=O)O)c(C(=O)O)c1
inactive: A549-ACTB-RAB5A 0 | A549-CANX-COX4 0 | A549-GM130-SQSTM1 0 | A549-TP53BP1-CLTA 0 | A549-TUBA1B-RELA 0 | HepG2-ACTB-RAB5A 0 | HepG2-CANX-COX4 0 | HepG2-GM130-SQSTM1 0 | HepG2-TP53BP1-CLTA 0 | HepG2-TUBA1B-RELA 0 | WPMY1-ACTB-RAB5A 0 | WPMY1-CANX-COX4 0 | WPMY1-GM130-SQSTM1 0 | WPMY1-TP53BP1-CLTA 0 | WPMY1-TUBA1B-RELA 0

CCCC(CCC)C(=O)O [Valproic acid, sodium salt]
inactive: A549-ACTB-RAB5A 0 | A549-CANX-COX4 0 | A549-GM130-SQSTM1 0 | A549-TP53BP1-CLTA 0 | A549-TUBA1B-RELA 0 | HepG2-ACTB-RAB5A 0 | HepG2-CANX-COX4 0 | HepG2-GM130-SQSTM1 0 | HepG2-TP53BP1-CLTA 0 | HepG2-TUBA1B-RELA 0 | WPMY1-ACTB-RAB5A 0 | WPMY1-CANX-COX4 0 | WPMY1-GM130-SQSTM1 0 | WPMY1-TP53BP1-CLTA 0 | WPMY1-TUBA1B-RELA 0

O=C1NC(=O)C(c2ccccc2)(c2ccccc2)N1 [phenytoin]
inactive: A549-ACTB-RAB5A 0 | A549-CANX-COX4 0 | A549-GM130-SQSTM1 0 | A549-TP53BP1-CLTA 0 | A549-TUBA1B-RELA 0 | HepG2-ACTB-RAB5A 0 | HepG2-CANX-COX4 0 | HepG2-GM130-SQSTM1 0 | HepG2-TP53BP1-CLTA 0 | HepG2-TUBA1B-RELA 0 | WPMY1-ACTB-RAB5A 0 | WPMY1-CANX-COX4 0 | WPMY1-GM130-SQSTM1 0 | WPMY1-TP53BP1-CLTA 0 | WPMY1-TUBA1B-RELA 0

Cc1[nH]c2ccccc2c1CCNC(=O)c1ccccc1F
inactive: A549-ACTB-RAB5A 0 | A549-CANX-COX4 0 | A549-GM130-SQSTM1 0 | A549-TP53BP1-CLTA 0 | A549-TUBA1B-RELA 0 | HepG2-ACTB-RAB5A 0 | HepG2-CANX-COX4 0 | HepG2-GM130-SQSTM1 0 | HepG2-TP53BP1-CLTA 0 | HepG2-TUBA1B-RELA 0 | WPMY1-ACTB-RAB5A 0 | WPMY1-CANX-COX4 0 | WPMY1-GM130-SQSTM1 0 | WPMY1-TP53BP1-CLTA 0 | WPMY1-TUBA1B-RELA 0

CCc1nn(CCCN2CCN(c3cccc(Cl)c3)CC2)c(=O)n1CCOc1ccccc1 [nefazodone]
inactive: A549-ACTB-RAB5A 0 | A549-CANX-COX4 0 | A549-GM130-SQSTM1 0 | A549-TP53BP1-CLTA 0 | A549-TUBA1B-RELA 0 | HepG2-ACTB-RAB5A 0 | HepG2-CANX-COX4 0 | HepG2-GM130-SQSTM1 0 | HepG2-TP53BP1-CLTA 0 | HepG2-TUBA1B-RELA 0 | WPMY1-ACTB-RAB5A 0 | WPMY1-CANX-COX4 0 | WPMY1-GM130-SQSTM1 0 | WPMY1-TP53BP1-CLTA 0 | WPMY1-TUBA1B-RELA 0

CC(=O)N[C@@H]1[C@@H](O[C@H](C)C(=O)O)[C@H](O)[C@@H](CO)O[C@@H]1O [Muramic acid, N-acetyl]
inactive: A549-ACTB-RAB5A 0 | A549-CANX-COX4 0 | A549-GM130-SQSTM1 0 | A549-TP53BP1-CLTA 0 | A549-TUBA1B-RELA 0 | HepG2-ACTB-RAB5A 0 | HepG2-CANX-COX4 0 | HepG2-GM130-SQSTM1 0 | HepG2-TP53BP1-CLTA 0 | HepG2-TUBA1B-RELA 0 | WPMY1-ACTB-RAB5A 0 | WPMY1-CANX-COX4 0 | WPMY1-GM130-SQSTM1 0 | WPMY1-TP53BP1-CLTA 0 | WPMY1-TUBA1B-RELA 0

COc1ccc(C[C@H](C)NC[C@@H](O)c2ccc(O)c(NC=O)c2)cc1 [formoterol]
inactive: A549-ACTB-RAB5A 0 | A549-CANX-COX4 0 | A549-GM130-SQSTM1 0 | A549-TP53BP1-CLTA 0 | A549-TUBA1B-RELA 0 | HepG2-ACTB-RAB5A 0 | HepG2-CANX-COX4 0 | HepG2-GM130-SQSTM1 0 | HepG2-TP53BP1-CLTA 0 | HepG2-TUBA1B-RELA 0 | WPMY1-ACTB-RAB5A 0 | WPMY1-CANX-COX4 0 | WPMY1-GM130-SQSTM1 0 | WPMY1-TP53BP1-CLTA 0 | WPMY1-TUBA1B-RELA 0

Cc1cnc(C(=O)NCCc2ccc(S(=O)(=O)NC(=O)NC3CCCCC3)cc2)cn1 [glipizide]
inactive: A549-ACTB-RAB5A 0 | A549-CANX-COX4 0 | A549-GM130-SQSTM1 0 | A549-TP53BP1-CLTA 0 | A549-TUBA1B-RELA 0 | HepG2-ACTB-RAB5A 0 | HepG2-CANX-COX4 0 | HepG2-GM130-SQSTM1 0 | HepG2-TP53BP1-CLTA 0 | HepG2-TUBA1B-RELA 0 | WPMY1-ACTB-RAB5A 0 | WPMY1-CANX-COX4 0 | WPMY1-GM130-SQSTM1 0 | WPMY1-TP53BP1-CLTA 0 | WPMY1-TUBA1B-RELA 0

Nc1c2c(nc3ccccc13)CCCC2 [tacrine]
inactive: A549-ACTB-RAB5A 0 | A549-CANX-COX4 0 | A549-GM130-SQSTM1 0 | A549-TP53BP1-CLTA 0 | A549-TUBA1B-RELA 0 | HepG2-ACTB-RAB5A 0 | HepG2-CANX-COX4 0 | HepG2-GM130-SQSTM1 0 | HepG2-TP53BP1-CLTA 0 | HepG2-TUBA1B-RELA 0 | WPMY1-ACTB-RAB5A 0 | WPMY1-CANX-COX4 0 | WPMY1-GM130-SQSTM1 0 | WPMY1-TP53BP1-CLTA 0 | WPMY1-TUBA1B-RELA 0

CCCCCCCCCCCCCCCCCCc1ccc(C(=O)/C=C/C(=O)O)cc1
inactive: A549-ACTB-RAB5A 0 | A549-CANX-COX4 0 | A549-GM130-SQSTM1 0 | A549-TP53BP1-CLTA 0 | A549-TUBA1B-RELA 0 | HepG2-ACTB-RAB5A 0 | HepG2-CANX-COX4 0 | HepG2-GM130-SQSTM1 0 | HepG2-TP53BP1-CLTA 0 | HepG2-TUBA1B-RELA 0 | WPMY1-ACTB-RAB5A 0 | WPMY1-CANX-COX4 0 | WPMY1-GM130-SQSTM1 0 | WPMY1-TP53BP1-CLTA 0 | WPMY1-TUBA1B-RELA 0

COc1ccc2[nH]c(S(=O)Cc3ncc(C)c(OC)c3C)nc2c1 (stereo not given) [omeprazole]
inactive: A549-ACTB-RAB5A 0 | A549-CANX-COX4 0 | A549-GM130-SQSTM1 0 | A549-TP53BP1-CLTA 0 | A549-TUBA1B-RELA 0 | HepG2-ACTB-RAB5A 0 | HepG2-CANX-COX4 0 | HepG2-GM130-SQSTM1 0 | HepG2-TP53BP1-CLTA 0 | HepG2-TUBA1B-RELA 0 | WPMY1-ACTB-RAB5A 0 | WPMY1-CANX-COX4 0 | WPMY1-GM130-SQSTM1 0 | WPMY1-TP53BP1-CLTA 0 | WPMY1-TUBA1B-RELA 0

CC(=O)OC(C)C[N+](C)(C)C (stereo not given) [methacholine]
inactive: A549-ACTB-RAB5A 0 | A549-CANX-COX4 0 | A549-GM130-SQSTM1 0 | A549-TP53BP1-CLTA 0 | A549-TUBA1B-RELA 0 | HepG2-ACTB-RAB5A 0 | HepG2-CANX-COX4 0 | HepG2-GM130-SQSTM1 0 | HepG2-TP53BP1-CLTA 0 | HepG2-TUBA1B-RELA 0 | WPMY1-ACTB-RAB5A 0 | WPMY1-CANX-COX4 0 | WPMY1-GM130-SQSTM1 0 | WPMY1-TP53BP1-CLTA 0 | WPMY1-TUBA1B-RELA 0

Source: the supplement of paper PMC7411054
